Source: the OligoGym collection

These sequences were tested against DPM2 (assay: pooled miR-30 sensor sort-seq; sequence = guide strand). Conditions: shRNA.
Also: reference of the scale not given here.

Sequence	sensor-assay potency score (higher = more potent)
TCTCTTGGTCTTCAGCATCACA	-1.19
TACTTGTGGATGACATGCTGAC	-0.0583
TGAACAGTCCCACAAACAGGAG	-1.56
TAGTAGGTGAAGATGATCAGGC	0.327

Each sequence was assayed against DPP3 in the same assay as above. Conditions: shRNA.

Sequence	sensor-assay potency score (higher = more potent)
TTCCTTACGCAGCAGCACCGTG	-1.18
AAGATCTCCAGCACTTGCGGGT	-0.379
TCGACCTCTTTGAAGAGCCGGG	-0.473
AAGTTGGGAACAAACTTGGTGT	-0.148
TGTTGGAGTAAACACCCGCGGC	-1.37
TCGTCCTGTACGAAGAGCTTGC	-0.841
TGAAGCTCTCTATATACTGGGC	-0.35
TTGTAGTTGCCCATGTTGGAGT	-1.16
TAGTTGGGGATGTTGATGCCGG	-0.85
TTGGTGTCACCAAAGGACTTGT	-0.525
TTGTCCTGGATCCAGAAGCGGG	-1.46
TTGTCCTTCTCAAAGGTTGGGG	-0.0545

The sequences below were run against DPP9 in the same assay as above. Conditions: shRNA.

Sequence	sensor-assay potency score (higher = more potent)
TAATGTGTCTACTTCTTCCACG	0.224
TTATAAAAGAATAAGAATCGAC	-0.653
TTATTCACCAGCTGCACCTGGG	-0.396
TCTTCCTTTCTTCTAGCGCAGG	-1.35
TTAATGTGTCTACTTCTTCCAC	-0.494
ATGTCATGAACATTGATCCAGA	-1.2
TAGAGGAGGGAGTTCTCTCGGC	-0.587
TCGCTGTGGAAGTCGTAGGAGG	-1.41
ATGAACATTGATCCAGACGTTG	-1.33
TAGCTGACCACGTAGAGGTGGT	-0.544
TTTGAAGGAGTTATTCACCAGC	-0.354
AATACTGTGTCTCTCGTTGGGG	0.209

What follows are sequences tested against DPPA5 in the same assay as above. Conditions: shRNA.

Sequence	sensor-assay potency score (higher = more potent)
TTTGAGCATCCCTCGCTCCTGG	-0.61
ATGGACTGGAGCATCCACTTGG	-0.436
TTCGAGATCCGTCCGGGCCGAA	-1.6
TGGAGCATCCACTTGGTCCGGA	-0.524
TTTCAGGTCTTCGGGAACTTTC	-1.57
TGTAAGGGATTCGAGATCCGTC	-0.0102
TTGAGCATCCCTCGCTCCTGGC	-0.972
TAAACCACGACCTCGGTGAGGT	-0.536
TTCGGGAACTTTCACCCACGGC	-1.56
TCTTCGGGAACTTTCACCCACG	-0.874
AGGGATTCGAGATCCGTCCGGG	-0.916
